Y pestis TopoI – Yersinia pestis topoisomerase I inhibitors, primary screen, biochemical, cleavage product accumulation, plate reader, single point. DNA topoisomerase I (Yersinia pestis CO92). Y. pestis Topo-I cleavage product accumulation. activity, % at 10 µM. hit rate 0.064% among 360,000. AID 504884, 2011; in the data active means activity above about 50%, passing the limit was not always enough; inconclusive means no clear call, values can overlap the other calls
BioA inh – M. tuberculosis BioA enzyme inhibitors, primary screen, biochemical, plate reader, single point, HTS | 7,8-diaminopelargonic acid synthase BioA (Mycobacterium tuberculosis) | purified M. tuberculosis BioA enzyme | inhibition, % at 9.99 µM | hit rate 0.096% among 360,000 | AID 602481, 2012; in the data active means inhibition above about 40%; inconclusive means no clear call, values can overlap the other calls
TcdB inh – TcdB glycohydrolase inhibitors, primary screen, biochemical, single point, plate reader. Toxin B (Clostridioides difficile), P18177. inhibition, % at 9.99 µM. TcdB glycohydrolase enzymatic assay. AID 652162, 2013. hit rate 0.24% among 350,000; in the data active means inhibition above about 10%
Target sequence (P18177 whole entry, looked up): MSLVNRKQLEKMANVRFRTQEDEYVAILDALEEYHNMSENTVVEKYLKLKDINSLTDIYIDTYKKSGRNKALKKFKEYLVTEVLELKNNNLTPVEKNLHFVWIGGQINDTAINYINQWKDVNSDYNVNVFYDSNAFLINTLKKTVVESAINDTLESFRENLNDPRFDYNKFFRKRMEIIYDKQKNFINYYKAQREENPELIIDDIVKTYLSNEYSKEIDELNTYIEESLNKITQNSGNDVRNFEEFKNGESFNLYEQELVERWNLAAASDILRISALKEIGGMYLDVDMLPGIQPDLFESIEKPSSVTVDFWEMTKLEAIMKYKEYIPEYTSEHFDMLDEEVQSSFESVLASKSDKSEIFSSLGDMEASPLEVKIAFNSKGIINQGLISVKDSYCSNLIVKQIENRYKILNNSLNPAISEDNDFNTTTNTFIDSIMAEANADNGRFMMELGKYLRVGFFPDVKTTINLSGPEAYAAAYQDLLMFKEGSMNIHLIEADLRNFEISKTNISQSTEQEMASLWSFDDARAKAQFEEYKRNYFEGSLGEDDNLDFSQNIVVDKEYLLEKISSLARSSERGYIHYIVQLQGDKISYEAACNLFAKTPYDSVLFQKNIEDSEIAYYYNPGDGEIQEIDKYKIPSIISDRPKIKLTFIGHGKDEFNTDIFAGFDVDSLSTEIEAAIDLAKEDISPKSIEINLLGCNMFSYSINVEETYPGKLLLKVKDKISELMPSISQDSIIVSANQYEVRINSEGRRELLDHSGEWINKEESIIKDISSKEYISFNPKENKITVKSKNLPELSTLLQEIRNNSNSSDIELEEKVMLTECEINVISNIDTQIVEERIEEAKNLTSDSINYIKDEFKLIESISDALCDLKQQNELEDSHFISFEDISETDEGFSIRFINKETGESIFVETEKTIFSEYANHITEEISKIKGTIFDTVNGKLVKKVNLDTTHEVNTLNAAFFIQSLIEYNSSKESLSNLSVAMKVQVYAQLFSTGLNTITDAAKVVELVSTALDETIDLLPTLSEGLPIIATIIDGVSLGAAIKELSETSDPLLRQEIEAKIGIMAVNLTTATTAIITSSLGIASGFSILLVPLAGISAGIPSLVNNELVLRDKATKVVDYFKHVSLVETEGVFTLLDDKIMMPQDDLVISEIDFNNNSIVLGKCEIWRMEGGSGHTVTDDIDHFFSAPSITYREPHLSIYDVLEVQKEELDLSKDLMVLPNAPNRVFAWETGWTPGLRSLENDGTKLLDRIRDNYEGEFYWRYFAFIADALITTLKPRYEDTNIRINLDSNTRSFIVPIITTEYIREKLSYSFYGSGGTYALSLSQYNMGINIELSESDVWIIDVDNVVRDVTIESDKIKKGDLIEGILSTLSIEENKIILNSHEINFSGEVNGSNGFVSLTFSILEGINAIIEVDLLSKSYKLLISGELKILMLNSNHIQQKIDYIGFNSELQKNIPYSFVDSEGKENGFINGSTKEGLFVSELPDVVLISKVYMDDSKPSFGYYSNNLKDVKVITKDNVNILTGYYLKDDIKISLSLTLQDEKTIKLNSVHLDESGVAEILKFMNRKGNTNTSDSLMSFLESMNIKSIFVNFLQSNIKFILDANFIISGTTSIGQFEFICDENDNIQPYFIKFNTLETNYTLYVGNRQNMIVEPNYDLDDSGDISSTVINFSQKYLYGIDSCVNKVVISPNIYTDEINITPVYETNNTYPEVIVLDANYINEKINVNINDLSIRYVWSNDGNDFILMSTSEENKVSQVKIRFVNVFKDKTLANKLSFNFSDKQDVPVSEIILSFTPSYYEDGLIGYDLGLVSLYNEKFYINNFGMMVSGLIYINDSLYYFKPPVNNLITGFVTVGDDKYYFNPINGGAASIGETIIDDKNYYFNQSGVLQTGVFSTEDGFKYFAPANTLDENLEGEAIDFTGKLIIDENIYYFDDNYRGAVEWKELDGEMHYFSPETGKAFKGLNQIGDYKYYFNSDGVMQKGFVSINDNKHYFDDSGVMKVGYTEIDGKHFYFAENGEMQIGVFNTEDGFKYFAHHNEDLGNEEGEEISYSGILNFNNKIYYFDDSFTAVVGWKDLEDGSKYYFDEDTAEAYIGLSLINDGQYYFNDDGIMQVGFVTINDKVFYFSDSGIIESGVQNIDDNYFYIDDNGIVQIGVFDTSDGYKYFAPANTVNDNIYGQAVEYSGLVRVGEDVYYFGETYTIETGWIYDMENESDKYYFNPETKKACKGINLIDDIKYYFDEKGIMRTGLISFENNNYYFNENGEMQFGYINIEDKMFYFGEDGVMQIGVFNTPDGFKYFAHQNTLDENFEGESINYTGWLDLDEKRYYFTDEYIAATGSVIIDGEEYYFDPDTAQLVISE
FadD28 FP inh – inhibitors of FadD28 bisubstrate probe binding, primary screen, biochemical, fluorescence polarization, single point; Mycobacterium tuberculosis FadD28 fatty-acid-AMP ligase; inhibition, % at 12.5 µM; hit rate 0.22% among 360,000; in the data active means inhibition above about 8.5%, passing the limit was not always enough; inconclusive means no clear call, values can overlap the other calls
BH1578 lux ind – inducers of Vibrio cholerae quorum light production without autoinducers, primary screen, BH1578 luxS cqsA deficient, single point; AID 588436, 2011; activation, % at 18.7 µM; hit rate 0.16% among 350,000; V. cholerae BH1578 lux reporter, luminescence, 6 h; in the data active means activation mostly above about 9.7%, no sharp cut-off; inconclusive means no clear call, values can overlap the other calls; inactive means mostly below about 3.7%
* hit, by the source's call. In the library only some 0.58% were active in any assay of this set; here they are far more common.

For O=P1(Oc2ccccc2)OCCCS1 (stereo not given) the results were Y pestis TopoI -5, TcdB inh 14*, FadD28 FP inh -1 and BH1578 lux ind -2.
`Cc1ccc(C(=O)OCC(=O)Nc2ccc(N(C)C)cc2)cc1NC(=O)c1ccco1` gave Y pestis TopoI -3, BioA inh -1, FadD28 FP inh -4 and BH1578 lux ind -1.
`OCC[C@H]1C[C@H](O)[C@@H](O)[C@@]2(Cc3ccccc3CO2)O1` gave Y pestis TopoI 15, BioA inh 0, TcdB inh 14*, FadD28 FP inh 1 and BH1578 lux ind 0.
For CCn1c(SCC(=O)OC)nnc1-c1ccccc1 the results were Y pestis TopoI 3, BioA inh 0, TcdB inh 20*, FadD28 FP inh -2 and BH1578 lux ind 0.
`CC=Cc1ccc2n(c1=O)C[C@H]1[C@H](CO)[C@@H](C(=O)Nc3ccc(-c4ccccc4)cc3)[C@@H]2N1CC` (mixture of isomers) gave TcdB inh 0.
Screening O=C(O)c1ccc(O)c(O)c1 returned Y pestis TopoI -6, BioA inh -1, TcdB inh -21, FadD28 FP inh -1 and BH1578 lux ind 0.
For O=C(NCC1CC1)[C@H]1N[C@H]2c3ccc(C4=CCCCC4)c(=O)n3C[C@H]2[C@@H]1CO the results were BioA inh -2 and TcdB inh -6.
For Nc1c(Cl)ncnc1NCCc1ccc(O)cc1 the results were Y pestis TopoI 1, TcdB inh 11*, FadD28 FP inh -6 and BH1578 lux ind -4.
Screening CCOc1ccc(C2=Nn3c(nnc3-c3ccc(OC)cc3)SC2)cc1 returned Y pestis TopoI 15, BioA inh -2, FadD28 FP inh -5 and BH1578 lux ind -7.
`COc1cc(OC)c(OC)cc1/C=C/c1ccnc2ccccc12` gave Y pestis TopoI 31, TcdB inh 19* and FadD28 FP inh -2.
`COc1ccc2c3c(n(C)c2c1)[C@H](CO)N(C(=O)c1ccc(F)cc1)CC31CCN(C(=O)c2ccc(F)cc2)CC1` gave TcdB inh 0.
CC(C)(C)C(=O)OCc1cn(-c2ccccc2)nn1 was read as Y pestis TopoI 4, BioA inh -3, FadD28 FP inh -2 and BH1578 lux ind 0.
`C[C@@H]1CN([C@@H](C)CO)C(=O)c2cc(NC(=O)Nc3ccc(F)cc3)ccc2O[C@@H]1CN(C)Cc1ccncc1` gave BioA inh -2 and TcdB inh -1.
Screening O=C(Cn1c(=O)oc2ccccc21)Nc1nc(-c2ccccc2)cs1 returned Y pestis TopoI 14, BioA inh -1, TcdB inh 1, FadD28 FP inh 1 and BH1578 lux ind inactive.
Screening CCn1c(=N)n(CC(O)c2ccco2)c2ccccc21 (stereo not given) returned Y pestis TopoI 3, BioA inh -2, FadD28 FP inh -1 and BH1578 lux ind -27.
Screening COCC(=O)N1CC2(C1)[C@@H](c1ccc(C3=CCCC3)cc1)[C@H](CO)N2C(=O)COC returned TcdB inh 0.
`CC(=O)C[C@H]1c2ccccc2S(=O)(=O)N1C1CCCCC1` gave Y pestis TopoI 2, BioA inh -1, TcdB inh 14*, FadD28 FP inh 0 and BH1578 lux ind inactive.
Screening Cc1ccc(C(=O)N/N=C/c2ccoc2)cc1C returned Y pestis TopoI -2, BioA inh 49*, TcdB inh 1, FadD28 FP inh 2 and BH1578 lux ind -1.
`CO[C@H]1CN(C)C(=O)c2cc(NC(C)=O)ccc2OC[C@@H](C)N(C(=O)c2cnccn2)C[C@H]1C` gave BioA inh -1.
O=C(CN1C(=O)NC2(CCOc3ccccc32)C1=O)c1ccc(Br)cc1 (stereo not given) was read as Y pestis TopoI 11, BioA inh 0, TcdB inh 0, FadD28 FP inh 21* and BH1578 lux ind -1.
Screening COc1cccc(-c2ccc3c(c2)O[C@@H](CN(C)C(=O)C2CCOCC2)[C@@H](C)CN([C@H](C)CO)S3(=O)=O)c1 returned BioA inh 2 and TcdB inh 1.
`CCOc1ccc2[nH]c(C)cc(=O)c2c1` gave Y pestis TopoI -3, BioA inh -1, TcdB inh 1, FadD28 FP inh 0 and BH1578 lux ind 0.
Screening CO[C@H]1CN(C)C(=O)c2ccc(NC(=O)C3CCCC3)cc2OC[C@H](C)NC[C@@H]1C returned TcdB inh 1.
For Cc1ccc(CNC(=O)c2nnn(-c3cccc(C)c3)c2N)cc1 the results were Y pestis TopoI -3, FadD28 FP inh 0 and BH1578 lux ind 0.
For O=c1c2oc3nc4c(cc3c2ncn1CCCc1ccccc1)CCCC4 the results were Y pestis TopoI -2, TcdB inh 11*, FadD28 FP inh -2 and BH1578 lux ind -2.
For C=CCn1c(O)c(CN2CCN(Cc3ccccc3)CC2)c(C)c(C#N)c1=O the results were Y pestis TopoI 2, BioA inh -1, FadD28 FP inh 2 and BH1578 lux ind 17*.
`O=C(O)c1ccc2c(c1)C(=O)N(c1cccc3ccccc13)C2=O` gave Y pestis TopoI 4, BioA inh -1, TcdB inh 0, FadD28 FP inh 5 and BH1578 lux ind 83*.
`Nc1ccc(-c2nc3ccc(N)cc3[nH]2)cc1` gave Y pestis TopoI -39, TcdB inh 8, FadD28 FP inh 14* and BH1578 lux ind inactive.
C[n+]1c2ccccc2nc2ccc(NCCO)cc21 was read as Y pestis TopoI 47, BioA inh 6, TcdB inh 4, FadD28 FP inh 44* and BH1578 lux ind 0.
O=C(C[C@H]1CC[C@@H]2[C@H](COC[C@H](O)CN2C(=O)c2ccccn2)O1)NC1CCC1 was read as BioA inh -1 and TcdB inh 0.
COC(=O)[C@]1(Cc2ccccc2)N[C@H](CN(C)S(=O)(=O)c2ccc(-c3ccccc3)cc2)[C@@H]2C(=O)N(C)C(=O)[C@@H]21 was read as Y pestis TopoI 23, BioA inh -1, TcdB inh 1, FadD28 FP inh 11* and BH1578 lux ind 1.
OC(CCCN1CCCCC1)(c1ccccc1)c1ccccc1 was read as Y pestis TopoI 5, BioA inh 1, TcdB inh 1, FadD28 FP inh -2 and BH1578 lux ind 6.
C/C=C/c1ccc2c(c1)O[C@H](CN(C)C(=O)Cc1cccnc1)[C@@H](C)CN([C@@H](C)CO)S2(=O)=O was read as BioA inh 4 and TcdB inh 0.

Assay outcomes: PubChem BioAssay, Broad Institute
